Drawing on PubChem BioAssay AID504660 (National Center for Advancing Translational Sciences (NCATS), 2011), this text covers activation for 89 compounds.

Among all 360,000 compounds or so, about 3,700 (1%) were called active. No stated cut-off is given here; in the data, active means activation above about 30%; inactive means the rest. This excerpt belongs to a sample that is enriched for actives.

D(1A) dopamine receptor (Homo sapiens), sequence (P21728 whole entry, looked up): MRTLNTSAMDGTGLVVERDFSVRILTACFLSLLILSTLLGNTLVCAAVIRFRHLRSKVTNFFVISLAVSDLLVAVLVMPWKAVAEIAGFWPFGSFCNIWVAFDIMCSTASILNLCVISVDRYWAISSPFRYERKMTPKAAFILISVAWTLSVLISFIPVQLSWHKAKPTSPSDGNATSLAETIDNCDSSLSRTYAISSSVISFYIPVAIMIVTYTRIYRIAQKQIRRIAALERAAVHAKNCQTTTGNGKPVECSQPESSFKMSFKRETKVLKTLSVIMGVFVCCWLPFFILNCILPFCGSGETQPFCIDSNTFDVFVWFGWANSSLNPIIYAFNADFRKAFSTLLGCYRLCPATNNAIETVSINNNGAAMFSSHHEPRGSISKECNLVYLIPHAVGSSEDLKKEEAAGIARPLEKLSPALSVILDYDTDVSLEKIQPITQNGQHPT

For the test, the target named is D(1A) dopamine receptor (Homo sapiens) (UniProt P21728). Nature of the test: Allosteric Agonists of the Human D1 Dopamine Receptor: qHTS. Further: 0% is about no effect. Particulars: HEK293 T-REx D1 cells, calcium flux, agonist mode; at 2 µM; stronger effect = higher value. The method in brief:
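Inducible HEK293 T-REx D1 cells, force-coupled to calcium signalling, were plated at 4000 cells/well with tetracycline and held overnight at 30 C. After no-wash calcium dye loading, compound-evoked calcium rise over 180 s flagged agonists.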
For orientation: In qHTS, concentration-response curves come from the screen itself.
For the compound `O=C(NCCCCc1ccccc1)C1CC(c2ccc([N+](=O)[O-])cc2)=NO1` (centres undefined), the activation was 7.04% (inactive). As for `O=C(NCCCO)c1nn(-c2ccc(Cl)cc2)nc1CO`, the activation is -0.511% (inactive). To `O=C(N/N=C/c1sc(N2CCCCC2)nc1-c1cccs1)c1cccnc1` belongs 32.8% (active); to `Cc1ccc2c(=O)oc(N(C)C)nc2c1`, 1.52% (inactive). With `CC(C)c1ccc(NC(=O)Cn2c3ncccc3c(=O)n2-c2ccccc2)cc1`, the activation was 2.49% (inactive).

`CCOC(=O)c1[nH]c(C)c(CCC(=O)NCc2ccccc2C)c1C`: the activation is -0.942% (inactive).

`O=C(NCCc1c[nH]c2ccccc12)c1cc2ccccc2oc1=O`: the activation is 4.67% (inactive). In the case of `CCOC(=O)c1c(C)oc2nc(C)nc(N(CC(C)C)CC(C)C)c12`, the activation was 5.8% (inactive). Take `Cc1c(Nc2cc(N3CCCC(C)C3)c3nonc3c2[N+](=O)[O-])c(=O)n(-c2ccccc2)n1C` (centres undefined): the activation is -0.0536% (inactive). For `O=C(NCCCN1CCCCC1)c1ccc2c(c1)NC(=O)C(N1CCOCC1)S2` (centres undefined), the activation was 1.92% (inactive). With `Cc1ccc(Cl)cc1N1CCN(C(=O)c2cnc3c(-c4ccc(F)cc4)c(C)nn3c2C)CC1`, the activation is 1.96% (inactive). For the compound `O=C(O)CCCCCCCCc1cn(CN2C(=O)c3ccccc3C2=O)nn1`, the activation was 2.36% (inactive). To `O=[S+]([O-])(c1ccc(OC(F)(F)F)cc1)N1CCN([S+](=O)([O-])c2ccc3c(c2)OCCO3)CC1` belongs 4.97% (inactive); to `COc1ccc(S(=O)(=O)NCc2cccn2Cc2cccc(C)c2)cc1`, 23.9% (inactive).

On to `CCOc1ccccc1NC(=O)C1=C(C)Nc2ncnn2C1c1ccc(NC(C)=O)cc1` (centres undefined), for which the activation is 1.04% (inactive). Consider `CCn1c(CN2CCC(C)CC2)nc2cc(NC(=O)c3ccccc3[N+](=O)[O-])ccc21`, for which the activation is 0.209% (inactive). For `C=CCOc1cccc(CNCc2cccnc2)c1`, the activation is 3.75% (inactive). Consider `CC(O)CNCCOc1cccc(Oc2ccccc2)c1` (centres undefined), for which the activation was 4.04% (inactive). To `CCOC(=O)c1cc(NC(=O)SCC(=O)O)c(C)nc1C` belongs 1.84% (inactive); to `CN(C)c1ccc(NC(=O)CSc2nc(-c3ccco3)cc(C(F)(F)F)n2)cc1`, -0.482% (inactive); to `COc1cc(CNC2CCCC2)c(Br)cc1OCc1ccccc1`, 42.3% (active). Regarding `Cc1cccc(S(=O)(=O)c2cn(Cc3ccccc3)c3cc(N4CCOCC4)c(F)cc3c2=O)c1`, the activation is 1.08% (inactive).

For `CN(C)CCCn1c(SCc2ccc(Cl)cc2)nnc1-c1ccncc1`, the activation is 0.237% (inactive).

`C=CCSc1nnc(N2C(=O)C(O)=C(C(=O)c3ccco3)C2c2ccc(F)cc2)s1` (centres undefined): the activation is 54.8% (active). With `CCCCCOc1ccc(CSC2=NCCN2)cc1[N+](=O)[O-]`, the activation was 42.9% (active).

As for `C/C(=N\NC(N)=S)c1ccncc1`, the activation is 0.713% (inactive). To `Cc1ccc2nc(N3C(=O)C(O)=C(C(=O)c4ccco4)C3c3cccc(O)c3)sc2c1` (centres undefined) belongs 7.96% (inactive); to `CCOC(=O)C1CCN(C(=O)CSc2c3c(nc4ccc(Cl)cc24)CCCC3)CC1`, 3.05% (inactive); to `COc1ccc(N2CCN(C(=O)CSCc3nc(-c4ccccc4Cl)oc3C)CC2)cc1`, 7.67% (inactive). Take `Cc1cccc(OCC(O)Cn2c(=N)n(CCN3CCOCC3)c3ccccc32)c1` (centres undefined): the activation was 0.333% (inactive). As to `CCc1ccc(Nc2nn3c(=O)c4cc5c(cc4nc3s2)OCO5)cc1`, the activation is 0.763% (inactive). In the case of `CCc1nc2c(cnn2-c2ccc(C)cc2)c(=O)n1-c1ccc(C)cc1`, the activation was 5.84% (inactive).

Consider `O=C(NCc1nnc(C(=O)Nc2ccc(C(F)(F)F)cc2Cl)o1)c1ccccc1`, for which the activation was -0.686% (inactive).

In the case of `CCOc1ccccc1NC(=O)Cn1c(=O)n(Cc2ccco2)c(=O)c2sc3ccccc3c21`, the activation was 0.44% (inactive).

For the compound `CCCCN(CC)C(=O)c1c[nH]c2ccc(S(=O)(=O)Nc3cccc(OC)c3)cc2c1=O`, the activation is 1.98% (inactive). On to `CCCn1c2ccccc2c2cnn(CC(=O)N(CC)c3cc(C)ccc3C)c(=O)c21`, for which the activation was 3.04% (inactive). To `CC(C)(C)NCCCOc1ccc(Cl)cc1C(C)(C)C` belongs 59.2% (active). As to `COc1ccc(-c2nc3scc(CCNS(=O)(=O)c4cc(F)ccc4OC)n3n2)cc1OC`, the activation was -4.62% (inactive). In the case of `CCOc1cccc(CC(=O)N2CCc3c([nH]c4ccccc34)C2c2ccc(F)cc2)c1OCC` (centres undefined), the activation was 2.49% (inactive).

Take `COc1ccccc1-c1noc(-c2ccc(NCc3ccccc3)c([N+](=O)[O-])c2)n1`: the activation is -1.19% (inactive). To `CC1=C(c2ccc(Cl)cc2)S(=O)(=O)N=C1N1CCN(c2cc(C)ccc2C)CC1` belongs 7.7% (inactive); to `Cc1cc(S(=O)(=O)c2cc3ccc(O)c(C)c3oc2=O)ccc1F`, 56.6% (active); to `CC(=O)NC(=S)NNC(=O)c1ccc(Br)cc1`, 0.645% (inactive). To `CCn1cc(CN2CCC(C(=O)Nc3cccc(-c4cccc(Cl)c4)c3)CC2)c(C)n1` belongs 17.5% (inactive); to `FC(F)(F)c1cc(-c2ccco2)nc(NCc2ccc(Cl)cc2)n1`, 7.88% (inactive); to `Cc1cccc(NC(=O)c2ccc3nc(C(C)C)oc3c2)c1C`, 2.14% (inactive).

Consider `COc1cc(OC)c(NC(=O)C2CCCN2C(=O)OCc2ccccc2)cc1Cl` (centres undefined), for which the activation was -0.285% (inactive). Consider `O=C(/C=C(O)/C=C/c1ccc(O)cc1)/C=C/c1ccc(O)cc1`, for which the activation is 432% (active). As for `CCc1nccn1S(=O)(=O)c1cc(Br)ccc1Br`, the activation is -0.03% (inactive). For `CC(CCc1ccccc1)NC(=O)COC(=O)c1ccc(F)cc1` (centres undefined), the activation is 10.8% (inactive). Consider `O=C(Cn1cc(SCc2ccccc2)c2ccccc21)N1CCCCC1`, for which the activation is 0.868% (inactive). In the case of `O=C(CSc1ccc([N+](=O)[O-])cn1)Nc1ccc(N2CCOCC2)cc1`, the activation is 0.916% (inactive). With `Cc1ccc(NC(=O)CN2C(=O)C(c3ccc(F)cc3)=NC23CCCCCC3)c(C)c1` the figure was 7.18% (inactive); with `Cc1c(-c2nsc(NC(=O)c3cccc(Cl)c3)n2)nnn1-c1ccccc1C(F)(F)F`, 6.51% (inactive). Take `CCN(CC(=O)Nc1ccc2c(c1)OCO2)S(=O)(=O)c1ccccc1`: the activation is 2.93% (inactive). With `CCc1nc(-c2cc(S(=O)(=O)N3CCN(c4ccc(OC)cc4)CC3)ccc2OC)no1` the figure was 4.75% (inactive). `Cc1cccc(NC(=O)c2ccc(F)c(S(=O)(=O)N(C)C3CCCCC3)c2)c1`: the activation was 0.598% (inactive).

For the compound `CCOC(=O)CC1C(=O)NCCN1c1nc2c(C)cccn2c(=O)c1/C=C1\SC(=S)N(C(C)CC)C1=O` (centres undefined), the activation was 265% (active). To `CS(=O)(=O)c1ccc(-c2nnc(NC(=O)c3ccc4c(c3)OCCO4)o2)cc1` belongs 2.14% (inactive); to `CCOc1cc(/C=C(\C#N)c2nc(-c3cccs3)c(NC(C)=O)s2)ccc1O`, 115% (active); to `O=C(CSc1oc(-c2ccco2)nc1S(=O)(=O)c1ccccc1)c1ccc(Cl)cc1`, 5.58% (inactive). To `COC(=O)c1scc(-c2ccccc2)c1S(=O)(=O)Nc1ccccc1` belongs 3.73% (inactive).

With `O=c1c(NCc2cccs2)nccn1-c1ccccc1`, the activation is 2.15% (inactive).

Consider `Cc1cccc(-n2c(C)cc(/C=N\NC(=O)c3cccs3)c2C)c1`, for which the activation is 36.3% (active). To `Cc1cccc(NC(=O)CN(c2ccc(C(C)C)cc2)S(=O)(=O)c2c(C)nn(C)c2C)c1C` belongs 3.58% (inactive); to `O=C(O)CCS(=O)(=O)c1ccc(-c2ccccc2)cc1`, -0.731% (inactive). As to `CCOc1ccc(NC(=O)CC2C(=O)N(c3cccc(OC)c3)C(=O)N2C2CCCCC2)cc1` (centres undefined), the activation is 2.76% (inactive). Turning to `CN(C(=O)CSc1nnnn1-c1ccccc1)C1CCCCC1`, the activation was 0.493% (inactive). Take `O=C(CSc1ncc(CO)n1Cc1ccc(F)cc1)NCc1ccco1`: the activation is 1.99% (inactive).

`Cc1nn(-c2ccc(N3CCCCC3)nn2)c(C)c1CCC(=O)NCc1ccccc1F`: the activation was -0.954% (inactive). To `Cc1c(CCOC(=O)CC23CC4CC(CC(C)(C4)C2)C3)sc[n+]1Cc1ccc([N+](=O)[O-])cc1` belongs 35.6% (active). With `c1ccc2c(c1)C(=NC1CCCCC1)NC2=NC1CCCCC1` the figure was 30.7% (active). With `CCc1ccc(NC(=O)C2CCCN2S(=O)(=O)c2ccc3nc(-c4ccccc4)[nH]c3c2)cc1` (centres undefined) the figure was 0.736% (inactive); with `CCOC(=O)c1cc(NC(=O)c2ccc(Cl)cc2)c(=O)oc1-c1ccccc1`, 3.05% (inactive). `CCc1ccc(CNCc2c(C(=O)O)n(Cc3ccc(F)cc3Cl)c3cc(OC)ccc23)cc1`: the activation is 0.499% (inactive). Regarding `Cc1ccc(C(=O)NCCSc2c(C)[nH]c3ccccc23)cc1C`, the activation was 2.99% (inactive). For `CCC(=O)Nc1ccc2nc(SCC(=O)N3CCc4ccccc43)sc2c1`, the activation was 4.11% (inactive).

In the case of `COc1cc(OC)c(NC(=O)c2cc(S(=O)(=O)N3CCCC3)cn2C)cc1Cl`, the activation was 0.318% (inactive).

As for `COc1ccc(C(=O)NC(=S)NNC(=O)c2c(-c3ccccc3)noc2C)cc1`, the activation was 86.2% (active).

`Cc1c(Cl)cccc1NC(=O)C(=O)NCCc1csc2nc(-c3ccccc3F)nn12`: the activation was 8.86% (inactive). With `Cc1ccc(CN2CCC(n3nccc3NC(=O)CCCc3ccccc3)CC2)o1` the figure was 1.76% (inactive); with `Cc1c(NC(=O)CCCOc2ccccc2)cccc1[N+](=O)[O-]`, 0.0331% (inactive); with `CN(C)CCCn1c(-c2ccc(Cl)cc2)csc1=Nc1ccccc1`, 39% (active).

For the compound `Cc1ccc(-c2noc(CSc3nnnn3-c3ccccc3)n2)cc1`, the activation was 45.5% (active). Take `C=CCn1c(=N)n(CC(O)COc2ccc(OC)cc2)c2ccccc21` (centres undefined): the activation was 40.4% (active). As to `O=C(c1cc(COc2ccc(F)cc2F)on1)N1CCOCC1`, the activation was 2.85% (inactive).

Take `CCc1ccc(NC(=O)c2cc(S(=O)(=O)N3CCCC(C)C3)cn2C)cc1` (centres undefined): the activation is 3.74% (inactive). As for `O=C(c1ccc(Br)cc1)N(Cc1cccs1)c1ccc(F)cc1`, the activation is 9.82% (inactive). To `O=C(Nc1cccc(-c2cccc(Cl)c2)c1)C1CCN(C2CCC2)CC1` belongs 33.2% (active).
